Results filed as inconclusive are left out. Active and inactive are the calls of the source. Unless noted, calls follow the shape of the dose curve; as a rule, active = well fitted curve in the direction sought with a large enough effect; inconclusive = small, poorly fitted or top-dose-only effect, or another doubt; inactive = no such curve, though single readings can be large; an effect the other way counts as inactive or inconclusive.
Tests used:
[1] = target: Glucocorticoid receptor (Homo sapiens) (UniProt P04150); test: qHTS assay for small molecule agonists of glucocorticoid receptor signaling (AID 588532; active = well fitted curve in the direction sought with a large enough effect in the signal ratio, with a control signal flat; the % refers to the signal ratio;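 also: 100% = dexamethasone at 0.1 µM and 0% = DMSO only wells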); conditions: HeLa MMTV-bla, beta-lactamase ratio, agonist, 18 h; stronger effect = higher value; percent of dexamethasone control, DMSO zero
Summary of the method: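 Using MMTV-bla HeLa cells in medium with 1% stripped FBS and 25 mM HEPES, compounds were titrated and incubated overnight-length (18 h). Beta-lactamase cleavage of CCF4 was quantified by dual-emission fluorescence.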

[2] = target: Glucocorticoid receptor (Homo sapiens) (UniProt P04150); test: qHTS assay for small molecule antagonists of glucocorticoid receptor signaling (AID 588533; active = well fitted inhibition curve with a large enough effect in the signal ratio, with a control signal flat, not every such curve was filed as active; the % refers to the signal ratio;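 also: cells stimulated with 2 nM dexamethasone as agonist; % is scaled to controls: 0 for no effect and ±100 for the full control effect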); conditions: HeLa MMTV-bla, GRE beta-lactamase ratio, antagonist mode, 18 h; series mostly up to 76.8 µM
Summary of the method: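 Antagonist-mode qHTS: compound titrations added to GRE-bla HeLa cells, then dexamethasone 2 nM final; 18 h, 37 C. CCF4 FRET fluorescence normalized to dexamethasone and DMSO; IC50 from Hill fit.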

[3] = qHTS assay for small molecule antagonists of peroxisome proliferator-activated receptor delta signaling (AID 588535; active = well fitted inhibition curve with a large enough effect in the signal ratio, with a control signal flat, not every such curve was filed as active; the % refers to the signal ratio;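 as to max response: cells co-treated with a PPAR-delta agonist as stimulator during compound exposure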); conditions: HEK293T PPARd-UAS-bla, beta-lactamase FRET ratio, 18 h; 460 nm channel
Summary of the method: (§1)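 Antagonist-mode qHTS using GeneBLAzer PPAR-delta-UAS-bla HEK293T cells; compound exposure 18 hrs at 37 C over a titration. Ratiometric CCF4 fluorescence at 460/530 nm; concentration-response points fitted to the Hill equation.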

[4] = target: Peroxisome proliferator-activated receptor delta (Homo sapiens) (UniProt Q03181); test: as above; conditions: HEK293T PPARd-UAS-bla, beta-lactamase FRET ratio, 18 h; series mostly up to 76.7 µM
Summary of the method: as §1

[5] = target: Peroxisome proliferator-activated receptor gamma (Homo sapiens) (UniProt P37231); test: qHTS assay for small molecule agonists of peroxisome proliferator-activated receptor gamma signaling (AID 588536; active = well fitted curve in the direction sought with a large enough effect in the signal ratio, with a control signal flat, not every such curve was filed as active; the % refers to the signal ratio;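 also: 0% = DMSO basal wells and 100% = rosiglitazone at 2 µM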); conditions: HEK293 PPARg-UAS-bla, beta-lactamase ratio, 16 h, percent of rosiglitazone response, DMSO as zero; series mostly up to 76.7 µM
Summary of the method: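 Using GeneBLAzer HEK293 cells, response was quantified by CCF4 fluorescence and normalized between basal DMSO (0%) and rosiglitazone 2 uM (100%); curves yielded half-maximal stimulation concentration and efficacy.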

[6] = target: Vitamin D3 receptor (Homo sapiens) (UniProt P11473); test: qHTS assay for small molecule agonists of vitamin D receptor signaling (AID 588543; calls by dose curve;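 also: 0% = DMSO basal and 100% = reference agonist control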); conditions: HEK293T VDR-UAS-bla, beta-lactamase ratio, 16 h; series mostly up to 76.8 µM
Summary of the method: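 Reporter cells (HEK293T, VDR-UAS-bla) were seeded in medium with 2% charcoal-stripped serum and incubated 5 h, then compounds in concentration series were added for 16 h at 37 °C. Stimulation was scaled between DMSO basal and 50 nM 1α,25-dihydroxyvitamin D3.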

[7] = qHTS assay for small molecule agonists of retinoid X receptor alpha signaling (AID 588544; calls by dose curve;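 as to activation: 0% = DMSO basal wells and 100% = reference agonist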); conditions: HEK293T RXRa-UAS-bla, beta-lactamase reporter, 18 h; 530 nm emission
[8] = target: Retinoic acid receptor RXR-alpha (Homo sapiens) (UniProt P19793); test: as above; conditions: HEK293T RXRa-UAS-bla, beta-lactamase reporter, 18 h; series mostly up to 76.7 µM
[9] = target: Thyroid hormone receptor beta (Homo sapiens) (UniProt P10828); test: qHTS assay for small molecule agonists of thyroid hormone receptor beta signaling (AID 588545; calls by dose curve;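 also: 0% = DMSO only and 100% = 10 nM T3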); conditions: TR-UAS-bla GripTite HEK 293, beta-lactamase ratio, agonist mode, 18 h; series mostly up to 76.7 µM
Summary of the method: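 Compounds were tested as agonists in TR-UAS-bla-GripTite HEK 293 cells. After 18 hrs at 37 C, CCF4 substrate was added and fluorescence read after 2 hrs at room temperature.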

[10] = qHTS assay for small molecule antagonists of retinoid X receptor alpha signaling (AID 588546; active = well fitted inhibition curve with a large enough effect in the signal ratio, with a control signal flat, not every such curve was filed as active; the % refers to the signal ratio;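 also: cells stimulated with 9-cis-retinoic acid as agonist; % is scaled to controls: 0 for no effect and ±100 for the full control effect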); conditions: HEK293T RXRa-UAS-bla, beta-lactamase ratio, antagonist mode; measured here: W530 green channel, cytotoxicity proxy
Summary of the method: (§2)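 Beta-lactamase reporter inhibition, read as CCF4 fluorescence ratio (ex 405, em 460/530 nm) after 2 h at RT. HEK293T UAS-bla cells, 2500/well, were stimulated with 9-cis-RA at 500 or 100 nM final alongside test compound for 18 h at 37 C.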

[11] = target: Retinoic acid receptor RXR-alpha (Homo sapiens) (UniProt P19793); test: as above; conditions: HEK293T RXRa-UAS-bla, beta-lactamase ratio, antagonist mode
Summary of the method: as §2

[12] = qHTS assay for environmental chemicals that activate the Aryl hydrocarbon Receptor (AhR) signaling pathway (AID 651777); conditions: 1A2-DRE human hepatoma cells, luciferase, 24 h; activation: stronger effect = higher value; also: % of control where 0% means no effect; nearly all actives have a fitted effect of over 15% in size
Summary of the method: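 Concentration–response screening used 1,200 1A2-DRE cells per well, 24 hr compound exposure (37 C, 5% CO2), and One-Glo luminescence as the AhR-driven CYP1A2 reporter signal.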

[13] = target: Peroxisome proliferator-activated receptor alpha (Homo sapiens) (UniProt Q07869); test: qHTS assay for small molecule agonists of the peroxisome proliferator-activated receptor alpha (PPARalpha) signaling pathway (AID 651778); conditions: PathHunter PPARalpha complementation, chemiluminescence, 6 h; max response: stronger effect = higher value; also: potency is read from the fitted curve at half-maximal effect; as to max response: % of control where 0% means no effect
Summary of the method: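 Chemiluminescence from complemented enzyme reported PPARalpha activation in cells after 6 hr of compound treatment at 37 C. The detection reagent was incubated for 60 min at room temperature, and compounds were scored as agonists.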

[14] = qHTS assay for small molecule agonists of the antioxidant response element (ARE) signaling pathway measured by Nrf2-dependant transcriptional activity - cell viability counter screen (AID 720653; active = well fitted curve in the direction sought with a large enough effect in the repeat runs; an effect the other way counts as inactive or inconclusive; also: % is scaled to controls: 0 for no effect and ±100 for the full control effect); conditions: ARE-bla HepG2 viability, CellTiter-Glo ATP luminescence, 16 h; max response: stronger effect = lower value
Summary of the method: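 Cytotoxicity counter screen: intracellular ATP quantified by CellTiter-Glo luminescence in the same ARE-bla HepG2 plates, after 16 h compound exposure and a 2 h beta-lactamase substrate step.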

[15] = qHTS assay for cell viability of HEK293 cells (AID 743288); conditions: ATP luminescence (CellTiter-Glo), 18 h; max response: stronger effect = lower value; also: % is scaled to controls: 0 for no effect and ±100 for the full control effect; nearly all actives have a fitted effect of over 50% in size
Summary of the method: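 Viable-cell counts were inferred from luciferase-based ATP content in HEK293 cells seeded at 2,000/well, pre-incubated ≥5 h, then dosed with DMSO-solubilised compounds for 18 h at 37 C.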

[16] = qHTS assay for cell viability of the p53RE-bla HCT-116 cell line (AID 743292); conditions: p53RE-bla HCT-116 viability, ATP luminescence, 16 h; series mostly up to 95 µM; also: % is scaled to controls: 0 for no effect and ±100 for the full control effect; nearly all actives have a fitted effect of over 55% in size
Summary of the method: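 Compound-exposed HCT-116 (p53RE-bla) cells, 4,000 per well, were kept 16 h at 37 C following a 5 h preincubation. Cell number was estimated from total ATP by CellTiter-Glo luminescence read after 30 min at room temperature.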

[17] = target: Nuclear receptor subfamily 1 group I member 2 (Rattus norvegicus) (UniProt Q9R1A7); test: qHTS assay for small molecule activators of the rat pregnane X receptor (rPXR) signaling pathway (AID 651751; call rule not given here; also: 0% is about no effect); conditions: rPXR reporter cells, luciferase (One-Glo), 24 h
[18] = qHTS assay for small molecule activators of the p53 signaling pathway (AID 651743; active = well fitted activation curve with a large enough effect in the signal ratio, not every such curve was filed as active; the % refers to the signal ratio; also: % of control where 0% means no effect); conditions: HCT-116 p53RE-bla, beta-lactamase FRET ratio, 16 h; activation: stronger effect = higher value
Summary of the method: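 A beta-lactamase reporter under p53 response element control, stably carried by HCT-116 cells, reported pathway activation. Test compounds were applied for 16 hours at 37 C, and fluorescence was measured 2 hours after adding the B/G FRET substrate.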

[19] = qHTS assay for small molecule agonists of the antioxidant response element (ARE) signaling pathway measured by Nrf2-dependant transcriptional activity (AID 720636; active = well fitted curve in the direction sought with a large enough effect in the repeat runs; an effect the other way counts as inactive or inconclusive;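 also: HepG2 cells with an ARE-driven luciferase reporter; % of control where 0% means no effect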); conditions: ARE-luc HepG2, Nrf2 luciferase reporter, 16 h; series mostly up to 92.4 µM
Summary of the method: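 Attachment 6 hr at 37 C, then compound versus DMSO vehicle for 16 hr in ARE-luc HepG2 cells (1% dialyzed FBS); luminescence recorded 30 min after ONE-Glo addition at room temperature.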

[20] = qHTS assay for small molecule activators of the human pregnane X receptor (PXR) signaling pathway (AID 720659; call rule not given here; also: 0% is about no effect); conditions: DPX-2 HepG2 CYP3A4-luciferase, 24 h; series mostly up to 92.3 µM

Chain of Peroxisome proliferator-activated receptor gamma (Homo sapiens) (P37231 whole entry, looked up): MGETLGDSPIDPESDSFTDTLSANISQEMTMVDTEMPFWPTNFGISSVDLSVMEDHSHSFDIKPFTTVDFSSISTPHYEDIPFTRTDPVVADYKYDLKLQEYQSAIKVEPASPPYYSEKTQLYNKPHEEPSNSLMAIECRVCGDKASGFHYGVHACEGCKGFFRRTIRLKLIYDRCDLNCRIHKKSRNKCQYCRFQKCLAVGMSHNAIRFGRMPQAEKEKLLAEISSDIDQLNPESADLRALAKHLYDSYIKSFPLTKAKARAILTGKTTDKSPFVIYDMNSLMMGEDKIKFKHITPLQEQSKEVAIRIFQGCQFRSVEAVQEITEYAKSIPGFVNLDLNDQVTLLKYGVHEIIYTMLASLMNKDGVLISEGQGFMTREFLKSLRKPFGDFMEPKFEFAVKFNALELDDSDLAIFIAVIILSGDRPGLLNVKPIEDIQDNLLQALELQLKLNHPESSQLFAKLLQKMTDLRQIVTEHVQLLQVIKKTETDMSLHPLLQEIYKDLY
Chain of Nuclear receptor subfamily 1 group I member 2 (Rattus norvegicus) (Q9R1A7 whole entry, looked up): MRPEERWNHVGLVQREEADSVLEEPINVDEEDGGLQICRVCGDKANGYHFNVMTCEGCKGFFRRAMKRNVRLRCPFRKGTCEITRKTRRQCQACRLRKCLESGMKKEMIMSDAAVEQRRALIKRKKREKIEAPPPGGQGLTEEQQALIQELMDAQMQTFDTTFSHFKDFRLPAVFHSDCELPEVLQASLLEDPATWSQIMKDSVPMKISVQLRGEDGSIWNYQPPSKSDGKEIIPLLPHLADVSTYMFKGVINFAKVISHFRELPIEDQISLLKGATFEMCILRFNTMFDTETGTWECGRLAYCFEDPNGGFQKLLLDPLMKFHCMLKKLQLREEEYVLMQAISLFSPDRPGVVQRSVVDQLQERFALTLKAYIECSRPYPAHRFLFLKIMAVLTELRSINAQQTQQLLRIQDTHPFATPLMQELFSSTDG
Chain of Peroxisome proliferator-activated receptor delta (Homo sapiens) (Q03181 whole entry, looked up): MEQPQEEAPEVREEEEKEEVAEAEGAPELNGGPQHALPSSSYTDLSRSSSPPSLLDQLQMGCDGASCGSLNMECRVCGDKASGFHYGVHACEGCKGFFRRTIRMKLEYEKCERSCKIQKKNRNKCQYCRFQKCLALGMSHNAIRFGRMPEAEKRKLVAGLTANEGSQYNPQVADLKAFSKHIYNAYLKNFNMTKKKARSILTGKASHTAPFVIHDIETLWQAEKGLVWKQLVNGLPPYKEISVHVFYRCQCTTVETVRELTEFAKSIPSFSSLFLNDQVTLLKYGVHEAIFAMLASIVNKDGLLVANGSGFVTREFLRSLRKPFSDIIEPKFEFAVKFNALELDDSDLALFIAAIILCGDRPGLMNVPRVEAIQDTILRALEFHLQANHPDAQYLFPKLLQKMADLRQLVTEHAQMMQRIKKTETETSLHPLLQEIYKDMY
Chain of Peroxisome proliferator-activated receptor alpha (Homo sapiens) (Q07869 whole entry, looked up): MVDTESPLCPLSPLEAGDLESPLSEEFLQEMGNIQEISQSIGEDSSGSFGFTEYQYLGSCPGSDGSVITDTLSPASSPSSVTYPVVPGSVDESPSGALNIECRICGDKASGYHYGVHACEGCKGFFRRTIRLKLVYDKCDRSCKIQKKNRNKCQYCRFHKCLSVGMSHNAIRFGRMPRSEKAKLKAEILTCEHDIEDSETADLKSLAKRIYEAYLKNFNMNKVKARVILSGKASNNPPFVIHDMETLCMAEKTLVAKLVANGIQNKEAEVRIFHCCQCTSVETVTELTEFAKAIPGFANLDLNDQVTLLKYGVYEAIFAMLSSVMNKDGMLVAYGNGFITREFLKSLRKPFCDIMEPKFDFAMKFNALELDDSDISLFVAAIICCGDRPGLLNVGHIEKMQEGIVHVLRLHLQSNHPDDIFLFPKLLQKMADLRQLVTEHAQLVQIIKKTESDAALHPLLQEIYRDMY
Chain of Glucocorticoid receptor (Homo sapiens) (P04150 whole entry, looked up): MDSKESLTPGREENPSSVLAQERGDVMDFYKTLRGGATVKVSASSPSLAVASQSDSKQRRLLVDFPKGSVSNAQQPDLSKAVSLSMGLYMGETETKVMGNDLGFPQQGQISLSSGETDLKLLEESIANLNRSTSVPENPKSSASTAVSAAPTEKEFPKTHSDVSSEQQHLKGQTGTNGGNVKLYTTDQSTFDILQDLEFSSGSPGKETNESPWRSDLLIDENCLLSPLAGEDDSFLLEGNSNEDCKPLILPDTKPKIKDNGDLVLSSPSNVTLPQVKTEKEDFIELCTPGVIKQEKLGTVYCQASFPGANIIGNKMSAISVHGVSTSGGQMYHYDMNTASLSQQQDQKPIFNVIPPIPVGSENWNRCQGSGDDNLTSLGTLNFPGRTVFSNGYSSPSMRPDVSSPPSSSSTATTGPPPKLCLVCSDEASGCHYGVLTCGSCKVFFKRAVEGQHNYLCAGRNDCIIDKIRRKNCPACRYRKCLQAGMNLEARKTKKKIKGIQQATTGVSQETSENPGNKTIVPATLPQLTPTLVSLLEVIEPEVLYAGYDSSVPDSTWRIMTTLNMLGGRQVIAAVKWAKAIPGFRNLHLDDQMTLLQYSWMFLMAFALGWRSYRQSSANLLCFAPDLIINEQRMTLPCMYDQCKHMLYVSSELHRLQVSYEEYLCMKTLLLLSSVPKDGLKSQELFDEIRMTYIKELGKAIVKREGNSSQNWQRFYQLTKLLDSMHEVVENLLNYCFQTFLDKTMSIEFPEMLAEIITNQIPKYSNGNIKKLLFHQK
Chain of Thyroid hormone receptor beta (Homo sapiens) (P10828 whole entry, looked up): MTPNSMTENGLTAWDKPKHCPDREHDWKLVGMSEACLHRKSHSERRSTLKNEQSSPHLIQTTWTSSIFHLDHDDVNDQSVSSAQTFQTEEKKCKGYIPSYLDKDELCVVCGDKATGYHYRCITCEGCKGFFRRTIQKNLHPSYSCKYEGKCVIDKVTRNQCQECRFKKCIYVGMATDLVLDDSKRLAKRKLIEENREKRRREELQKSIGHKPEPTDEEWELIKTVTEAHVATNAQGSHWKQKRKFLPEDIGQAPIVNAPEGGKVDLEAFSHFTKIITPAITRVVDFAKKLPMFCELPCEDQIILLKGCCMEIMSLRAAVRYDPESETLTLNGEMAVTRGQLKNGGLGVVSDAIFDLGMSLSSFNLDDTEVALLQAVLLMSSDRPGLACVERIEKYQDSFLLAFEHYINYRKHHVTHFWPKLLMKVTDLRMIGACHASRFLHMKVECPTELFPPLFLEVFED
Chain of Retinoic acid receptor RXR-alpha (Homo sapiens) (P19793 whole entry, looked up): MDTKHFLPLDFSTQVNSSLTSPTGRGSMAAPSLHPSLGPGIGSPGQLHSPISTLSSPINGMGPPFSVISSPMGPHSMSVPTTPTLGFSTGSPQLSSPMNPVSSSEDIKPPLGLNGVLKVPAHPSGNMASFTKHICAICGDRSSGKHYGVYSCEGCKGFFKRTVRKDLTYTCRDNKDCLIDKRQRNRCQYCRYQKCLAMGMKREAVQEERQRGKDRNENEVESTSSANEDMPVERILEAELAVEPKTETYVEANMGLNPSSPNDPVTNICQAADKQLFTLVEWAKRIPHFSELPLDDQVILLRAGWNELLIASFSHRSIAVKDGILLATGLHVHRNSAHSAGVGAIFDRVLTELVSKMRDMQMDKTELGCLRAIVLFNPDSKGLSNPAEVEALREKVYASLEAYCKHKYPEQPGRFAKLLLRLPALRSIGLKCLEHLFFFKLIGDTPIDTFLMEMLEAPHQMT
Chain of Vitamin D3 receptor (Homo sapiens) (P11473 whole entry, looked up): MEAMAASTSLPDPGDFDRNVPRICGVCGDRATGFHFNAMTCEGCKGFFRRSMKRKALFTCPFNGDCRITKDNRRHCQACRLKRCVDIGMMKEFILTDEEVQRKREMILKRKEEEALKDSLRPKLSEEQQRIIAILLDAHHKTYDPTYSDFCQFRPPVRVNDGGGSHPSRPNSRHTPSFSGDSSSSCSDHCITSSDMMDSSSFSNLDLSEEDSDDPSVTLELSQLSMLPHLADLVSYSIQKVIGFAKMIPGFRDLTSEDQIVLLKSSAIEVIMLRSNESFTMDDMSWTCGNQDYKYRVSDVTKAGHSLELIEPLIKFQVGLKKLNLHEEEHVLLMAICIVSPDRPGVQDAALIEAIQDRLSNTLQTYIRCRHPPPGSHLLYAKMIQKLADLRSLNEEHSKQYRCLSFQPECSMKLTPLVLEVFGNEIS

CC(C)(N=C=O)c1cccc(C(C)(C)N=C=O)c1
9.94%: max response [3]
-4.03%: max response [10]
8.92%: max response [7]
inactive: activation [1] 9.9% | Potency [2] | Potency [4] | outcome [5] | outcome [6] | Potency [8] | Potency [9] | max response [11] -29.1% | activation [12] 0.551% | max response [13] -1.39% | max response [14] -5.26% | max response [15] -12% | Potency [16] | max response [17] 4.49%

C=CCOc1nc(OCC=C)nc(OCC=C)n1
inactive: activation [1] -1.63% | Potency [2] | Potency [4] | outcome [5] | outcome [6] | Potency [8] | Potency [9] | max response [11] 0.817% | activation [18] -3.44% | activation [12] 5.16% | max response [13] -2.18% | Potency [19] | max response [14] 1.36% | max response [15] -0.661% | Potency [16] | max response [17] -0.162%
15.5%: max response [3]
-0.634%: max response [7]
-8.71%: max response [10]

CC1=CC(=O)CC(C)(C)C1
-20.2%: max response [7]
-3.41%: max response [10]
inactive: activation [1] -9.62% | Potency [2] | Potency [4] | outcome [6] | Potency [8] | Potency [9] | max response [11] -18.4% | activation [18] 0.625% | activation [12] 0.188% | max response [13] 0.525% | max response [14] -10.2% | max response [15] -2.87% | Potency [16] | max response [17] 1.52% | outcome [20]
13.3%: max response [3]

COC(=O)c1ccc(CNS(C)(=O)=O)cc1S(=O)(=O)NC(=O)Nc1nc(OC)cc(OC)n1
10.6%: max response [7]
inactive: activation [1] -4.55% | Potency [2] | outcome [6] | Potency [8] | Potency [9] | max response [11] 13.2% | activation [18] -5.96% | activation [12] -2.23% | Potency [19] | max response [14] 12.1% | max response [15] 10.3% | max response [17] -5.5% | outcome [20]
-12.9%: max response [10]

COC(=O)c1ccc(I)cc1S(=O)(=O)NC(=O)Nc1nc(C)nc(OC)n1
-6.12%: max response [7]
-4.15%: max response [10]
inactive: activation [1] 7.01% | Potency [2] | outcome [5] | outcome [6] | Potency [8] | max response [11] -12.1% | activation [18] -2.48% | activation [12] 2.67% | max response [13] -0.424% | Potency [19] | max response [14] -4.44% | max response [15] -13.7% | Potency [16] | max response [17] 3.28% | outcome [20]

C=CC(=O)OCCOc1ccccc1
-44.3%: max response [3]
-0.297%: max response [10]
inactive: activation [1] -7.33% | Potency [2] | Potency [4] | outcome [5] | outcome [6] | Potency [9] | max response [11] -20.4% | activation [18] 0.464% | activation [12] -0.084% | max response [13] -0.522% | max response [14] -16.9% | max response [15] -15.9% | Potency [16] | max response [17] 2.62% | outcome [20]

CCCCCCCCCCCCCCN(C)C
-0.764%: max response [10]
-17%: max response [7]
inactive: activation [1] 12.5% | Potency [2] | outcome [5] | outcome [6] | Potency [8] | Potency [9] | max response [11] -14.8% | activation [18] 5.52% | activation [12] 1.73% | max response [13] -1.88% | Potency [19] | max response [15] -20.2% | Potency [16] | max response [17] -1.42% | outcome [20]

COC(OC)(C(=O)c1ccccc1)c1ccccc1
-1.48%: max response [7]
-15.2%: max response [10]
13.5%: max response [3]
inactive: activation [1] -8.93% | Potency [2] | Potency [4] | outcome [5] | outcome [6] | Potency [8] | Potency [9] | max response [11] -6.2% | activation [12] 1.33% | max response [13] -0.253% | Potency [19] | max response [14] 5.37% | max response [15] -5.41% | Potency [16] | max response [17] 3.76% | outcome [20]

CCCCCCC(O)CCCCCCCCCCC(=O)OC (stereo not given)
active: Potency [13] 20 µM
18.1%: max response [3]
-11.4%: max response [7]
inactive: activation [1] -20.2% | Potency [2] | Potency [4] | outcome [6] | Potency [8] | activation [18] 0.349% | Potency [19] | max response [14] 9.9% | max response [15] -0.436% | Potency [16] | max response [17] -2.07% | outcome [20]

CC(C)CCCCOC(=O)c1ccccc1C(=O)OCCCCC(C)C
inactive: activation [1] -8.95% | Potency [2] | Potency [4] | outcome [5] | Potency [8] | max response [11] -8.08% | activation [18] -3.26% | activation [12] 0.811% | max response [13] 2.93% | Potency [19] | max response [15] -17.5% | Potency [16] | max response [17] 13.4%
-26.8%: max response [3]
-6.23%: max response [10]
6.42%: max response [7]

CCNc1nc(NC(C)CC)nc(OC)n1 (stereo not given)
-13.5%: max response [7]
-8.46%: max response [10]
inactive: activation [1] -21% | Potency [2] | outcome [5] | outcome [6] | Potency [8] | Potency [9] | max response [11] 7.45% | activation [18] -1.96% | activation [12] 2.63% | max response [13] 5.06% | Potency [19] | max response [14] 16.1% | max response [15] -2.08% | Potency [16] | max response [17] 1.4% | outcome [20]

CC(C)C(=O)OC(=O)C(C)C
-11.3%: max response [7]
1.13%: max response [3]
inactive: activation [1] -15% | Potency [2] | Potency [4] | outcome [6] | Potency [8] | Potency [9] | max response [11] -4.54% | activation [18] -7.19% | max response [13] -0.54% | Potency [19] | max response [14] -7.37% | max response [15] -4.79% | Potency [16] | max response [17] -1.65%
-12.1%: max response [10]

Source: PubChem BioAssay (NCATS)
